Data taken from PubChem BioAssay AID720504 (National Center for Advancing Translational Sciences (NCATS), 2013).
In all, about 360,000 compounds went through this assay and about 10,000 (2.8%) were called active. Roughly 4% stayed inconclusive and do not appear here. Calls follow the shape of the dose curve; as a rule, active = well fitted inhibition curve with a large enough effect; inconclusive = small, poorly fitted or top-dose-only effect; inactive = flat fitted curve, though single readings scatter. The sample as a whole holds a higher share of actives than the screen did.

Molecular target: Serine/threonine-protein kinase PLK1 (Homo sapiens) (UniProt P53350)
Sequence (P53350 whole entry, looked up, the tested form may be a part): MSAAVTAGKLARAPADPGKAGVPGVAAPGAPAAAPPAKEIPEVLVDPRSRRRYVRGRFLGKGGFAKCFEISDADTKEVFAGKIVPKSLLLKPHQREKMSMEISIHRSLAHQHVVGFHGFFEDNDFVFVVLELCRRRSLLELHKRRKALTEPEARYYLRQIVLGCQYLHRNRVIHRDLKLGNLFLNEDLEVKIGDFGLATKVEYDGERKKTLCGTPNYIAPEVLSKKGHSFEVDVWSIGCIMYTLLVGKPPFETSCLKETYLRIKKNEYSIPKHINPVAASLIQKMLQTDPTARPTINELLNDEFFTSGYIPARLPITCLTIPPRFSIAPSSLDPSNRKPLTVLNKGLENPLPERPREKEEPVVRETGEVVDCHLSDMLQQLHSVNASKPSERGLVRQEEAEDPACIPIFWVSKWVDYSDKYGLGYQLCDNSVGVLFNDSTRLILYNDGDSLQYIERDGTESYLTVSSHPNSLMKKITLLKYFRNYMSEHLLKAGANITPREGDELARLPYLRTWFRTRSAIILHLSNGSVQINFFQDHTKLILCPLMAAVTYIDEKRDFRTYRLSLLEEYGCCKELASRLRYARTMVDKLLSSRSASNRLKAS
Assay: qHTS for Inhibitors of PLK1-PDB (polo-like kinase 1 - polo-box domain): Primary Screen; also: nearly all actives have a fitted effect of over 65% in size; as to Max response, negative = inhibition: series mostly up to about 57 µM
Conditions: Plk1 PBD binding of FITC phosphopeptide, fluorescence polarization
% is scaled to controls: 0 for no effect and ±100 for the full control effect; potency is read from the fitted curve at half-maximal effect.

Max response, negative = inhibition, inactive:
OCCNc1nc(Nc2ccc(Cl)c(Cl)c2)nc2ccccc12 -0.568%
CCOC(=O)c1ccc(NC(=O)C2CC(=O)N(c3ccc4c(c3)OCCO4)C2)cc1 (stereo unspecified) -3.19%
Cc1ccc(-c2nn(-c3ccccc3)cc2C(=O)Nc2cccc(S(=O)(=O)N3CCOCC3)c2)cc1 -5.73%
O=C(O)c1ccccc1Cc1ccc(F)c2ccccc12 -10.5%
CC1(C(=O)NS(=O)(=O)c2ccc(Cl)cc2)CCN1C(=O)CC1CCCC1 (stereo unspecified) -6.5%
COc1cc(OC)cc(C2=Cc3ccccc3C(CC(=O)c3ccco3)N2c2ccc(-c3cnc(OC)nc3)cc2)c1 (stereo unspecified) -0.0299%
OCC1OC(n2cnc3c(N4CCCC4)ncnc32)C(O)C1O (stereo unspecified) -0.393%
CC1(C)OC(=O)C2=C(CC(c3ccccc3)OC2CCc2ccccc2)O1 (stereo unspecified) -6.04%
Cc1ccc(NC(=O)COC(=O)CN2CCSC2=O)cc1F 3.55%
COc1ccc(C2CC(c3ccccc3)=NN2C(=O)COC(=O)COc2ccccc2)cc1 (stereo unspecified) -2.07%
COc1ccc(C2CC(c3ccc([N+](=O)[O-])cc3)=NN2C(C)=O)cc1 (stereo unspecified) -7.83%
COc1ccc(NC(=O)N(C)C[C@H]2Oc3ccc(NC(=O)C4CC4)cc3C(=O)N([C@H](C)CO)C[C@@H]2C)cc1 -15.8%
O=C(O)CCCC(=O)N1N=C(c2ccco2)CC1c1ccco1 (stereo unspecified) -14%
CCCCc1c(-c2ccc(Br)cc2)ncn1CCc1ccccc1OC 3.4%
COc1ccc2[nH]c3c(C)c4cc[n+](C)cc4c(C)c3c2c1 -4.23%
CNC(=S)Nc1ccc([N+](=O)[O-])cc1 -17.5%
Cc1cc(C)n(-c2nc(O)cc(=O)[nH]2)n1 -2.57%
CN(C)C(CNC(=O)c1cccc(S(=O)(=O)N2CCc3ccccc3C2)c1)c1ccccc1 (stereo unspecified) -5.08%
COc1cccc(C(O)c2ncc(-c3ccc4ccccc4c3)[nH]2)c1 (stereo unspecified) 5.51%
CC(=O)N=c1ncn(CC(COC(C)=O)OC(C)=O)c2nc[nH]c12 (stereo unspecified) -2.18%

Potency, active:
COC(=O)c1cc(N2CCNCC2)nc2ccccc12 23.8 µM
Cc1cccc(-n2c(N)c(C(=O)N3CCN(C)CC3)sc2=S)c1 1.89 µM
C=CCn1c(=S)[nH]c2scc(-c3ccco3)c2c1=O 26.7 µM
CCOc1cc(C(=S)N2CCOCC2)ccc1O 7.52 µM
CCOC(=O)C1(CCOC)CCN(Cc2cc3ccccc3s2)CC1 10.6 µM
CCS(=O)(=O)c1cc([N+](=O)[O-])c(Sc2ccccc2N)s1 23.8 µM
